Hits are enriched below; roughly 3.3% of the tested compounds scored in any of these assays.
HCV inhibitor: qHTS Assay for Inhibitors of Hepatitis C Virus (HCV) | Huh7.5.1 HCVcc-Cre infection, luciferase reporter, 44 h | Potency, µM (series often up to 41.8 µM), actives largely listed as inhibitors | hit rate 3.4% among 340,000 | AID 651820, 2012; active means well fitted inhibition curve with a large enough effect; inconclusive means small, poorly fitted or top-dose-only effect, or another doubt; inactive means no such curve, though single readings can be large or run the other way
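Antiviral activity was scored by luciferase reporter output from cells infected with HCVcc-Cre (~0.5 moi) in presence of compound, 44 h infection period, cells seeded 1,000/well 4 h prior.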
VACV Venus inh: qHTS for Stage-Specific Inhibitors of Vaccinia Orthopoxvirus: Venus Reporter Primary qHTS; AID 720580, 2013; hit rate 0.46% among 330,000; Vaccinia virus Venus reporter expression, fluorescence; Potency, µM (titrated, usually from 36.5 µM), usual class: inhibitors; calls by dose curve; tested in A549 cells; further: nearly all actives have a fitted effect of over 30% in size
Vaccinia mCherry: qHTS for Stage-Specific Inhibitors of Vaccinia Orthopoxvirus: mCherry Reporter Primary qHTS; hit rate 0.63% among 310,000; Potency, µM (doses to about 36.5 µM), usual class: inhibitors; Vaccinia virus mCherry reporter infection, fluorescence; calls by dose curve; tested in A549 cells; further: nearly all actives have a fitted effect of over 35% in size
Large screens that a line does not name were inactive.

CCn1c(-c2ccccc2F)nc2cc(NC(C)=O)cc(C(=O)N3CCNC(=O)C3CC(=O)OC)c21 (stereo not drawn)	none (no result: HCV inhibitor)
COc1ccc(CCNC(=O)c2ccc(N(C)S(=O)(=O)c3ccc(C)cc3)cc2)cc1	HCV inhibitor 10µM, Vaccinia mCherry inconclusive
O=C(N/N=C/c1ccccc1O)c1ccc2c(c1)OCO2	HCV inhibitor 5.62µM, VACV Venus inh inconclusive, Vaccinia mCherry inconclusive
Cc1nc2c(-c3ccc(F)cc3)c(C)nn2c(C)c1CCC(=O)N1CCN(c2ccc(F)cc2)CC1	none
COc1ccccc1-c1ccc(Nc2cccc(C(F)(F)F)c2)nn1	none (no result: Vaccinia mCherry)
CC(C)c1ccc(OCCCCCN2CCOCC2)cc1	none (no result: VACV Venus inh, Vaccinia mCherry)
CN(C(=O)c1ccc2c(=O)n3c(nc2c1)CCCCC3)c1cccc(Cl)c1	none
O=C(COc1ccc(Cl)cc1)Nc1ccc(N2CCN(C(=O)c3ccco3)CC2)cc1	HCV inhibitor 10µM, VACV Venus inh inconclusive
CC(=O)CSc1nc2ccc(Nc3nc(N4CCOCC4)nc(N4CCOCC4)n3)cc2s1	HCV inhibitor 31.6µM (no result: VACV Venus inh, Vaccinia mCherry)
CC1Oc2ccccc2C=C1/C=N/Nc1ccc(C(=O)O)cc1 (stereo not drawn)	Vaccinia mCherry 13µM
Cc1ccc(NC(=O)c2ccc(Cl)c(NC(=O)c3cccs3)c2)cc1	HCV inhibitor 13µM (no result: VACV Venus inh, Vaccinia mCherry)
CC1CCc2c(sc3nc(C(C)(C)C)nc(N4CCN(C(=O)CCl)CC4)c23)C1 (stereo not drawn)	HCV inhibitor inconclusive, VACV Venus inh inconclusive
COc1ccc(OCc2cc(C(=O)N3CCC(c4ccccc4)CC3)no2)c(Cl)c1	none
O=C(N/C=C\n1cnc2cc(C(F)(F)F)ccc21)c1ccc([N+](=O)[O-])cc1	none
CC(=O)NCCC(=O)Nc1cc(S(=O)(=O)N2CCOCC2)ccc1N1CCCC1	none
Cc1ccc(C)c(N2CCN(C(=O)C3CCC(CNS(=O)(=O)c4ccc(Br)s4)CC3)CC2)c1 (stereo not drawn)	none (no result: HCV inhibitor)
CCC(CO)Oc1cc(NCc2ccccc2OC)c2ncn(C(C)C)c2c1 (stereo not drawn)	none
CN(C(=O)CSc1nnnn1C)C1(C#N)CCCCC1	none (no result: VACV Venus inh, Vaccinia mCherry)
Cc1ccc2c(CN(Cc3ccccc3)Cc3ccccc3)cc(=O)oc2c1	none (no result: HCV inhibitor)
Cc1ccc(C(=O)N/C(=C\c2ccc(-c3ccccc3[N+](=O)[O-])o2)C(=O)NCCN(C)C)cc1	none
CNc1cccc2c1C(=O)c1ccccc1C2=O	HCV inhibitor 13µM
O=c1[nH]c(NNC(=S)NC2CCCCC2)nc2c1C1(CCCC1)Cc1ccccc1-2	none
COc1ccc(OC)c(-c2csc(NC(=O)COC(=O)C3(C)CC3(Cl)Cl)n2)c1 (stereo not drawn)	HCV inhibitor 14µM (no result: VACV Venus inh, Vaccinia mCherry)
CC(=O)Nc1ccc(S(=O)(=O)NCc2cccnc2)cc1	none
CCOC(=O)N1CCN(C(C(=O)NC2CCCC2)c2cccc(OC)c2OC)CC1 (stereo not drawn)	none (no result: HCV inhibitor)
C/C=C(\C)C(=O)OC1CC(C)(C)C[C@H]2C3=CC[C@@H]4[C@@]5(C)CCC(O[C@@H]6O[C@@H](C(=O)O)[C@@H](O)C(O[C@@H]7OC[C@H](O)[C@@H](O)[C@@H]7O[C@@H]7OC(CO)C(O)[C@@H](O)[C@@H]7O)C6O[C@@H]6OC(CO)C(O)C(O)C6O)[C@@](C)(CO)[C@@H]5CC[C@]4(C)[C@]3(C)CC(O)[C@@]12CO (stereo partly drawn)	HCV inhibitor 11µM, VACV Venus inh inconclusive
Cc1nn(Cc2ccccc2)c2sc(C(=O)NCc3cccnc3)cc12	HCV inhibitor 7.9µM, Vaccinia mCherry inconclusive
Cc1cc(Nc2ccc(Br)cc2)nc(-c2ccccc2O)n1	HCV inhibitor 13µM (no result: VACV Venus inh, Vaccinia mCherry)
O=C(COC(=O)c1cc([N+](=O)[O-])ccc1N1CCOCC1)Nc1ccc(Cl)cc1	HCV inhibitor inconclusive
C=CCn1c(SCC(=O)Nc2ccc(-c3nc4ccc(C)cc4s3)cc2)nnc1-c1ccccc1	HCV inhibitor 10µM, Vaccinia mCherry inconclusive
CC1=C(C(=O)OCc2ccc3nsnc3c2)N2C(=O)[C@@H](NC(=O)OCc3ccc4nsnc4c3)[C@H]2SC1	none (no result: HCV inhibitor)
COc1ccc(S(=O)(=O)Nc2nc3ccccc3nc2NCC2CCCO2)cc1 (stereo not drawn)	none
Cc1cccc(OCCNC(=O)c2cc(C3CC3)nc3c2cnn3C(C)C)c1	none (no result: HCV inhibitor)
COc1cc(NC(=O)N2CCC3(CC2)Nc2ccccc2-n2cccc23)cc(OC)c1OC	none (no result: HCV inhibitor)
CCNC(=O)C1(C)CCN(C(=O)c2ccc(C)c(F)c2)C1 (stereo not drawn)	none (no result: HCV inhibitor)
C=CC[C@@H](CC(=O)N(CCO)Cc1ccccc1)C(=O)NC[C@@H](OC(=O)[C@@H](CC=C)Cc1ccc(F)cc1)c1ccccc1	HCV inhibitor inconclusive
CCOC(=O)c1c(NC(=O)CN2CCN(C)CC2)sc(C(=O)Nc2ccccc2)c1C	HCV inhibitor 6.3µM
Cc1nc2ccn(Cc3ccco3)c(=O)c2cc1C(=O)NCc1ccccc1	none (no result: HCV inhibitor)
COc1ccc(Br)cc1C(=O)Nc1ccc(C(=O)O)cc1	HCV inhibitor inconclusive
COc1cccc(-c2c(-c3cc(OC)cc(OC)c3)n(C)c3ccc(-c4ccc5cc[nH]c5c4)cc23)c1	HCV inhibitor inconclusive
COc1ccc(CCNC(=O)c2ccc(Cl)c(S(=O)(=O)N3CCCCCC3)c2)cc1	HCV inhibitor 2.8µM (no result: VACV Venus inh, Vaccinia mCherry)
COc1ccc(CN(C)C(=O)/C=C/c2ccc(S(=O)(=O)N3CCCCCC3)cc2)cc1	HCV inhibitor 11µM, VACV Venus inh inconclusive, Vaccinia mCherry inconclusive
O=C(CSCC(=O)N1CCN(c2ccccc2)CC1)Nc1nc(-c2ccc(Cl)s2)cs1	HCV inhibitor 6.31µM, VACV Venus inh inconclusive, Vaccinia mCherry inconclusive
O=C(Cn1ncc2c(=O)oc3ccccc3c21)NCc1ccccc1Cl	none (no result: HCV inhibitor)
CNc1oc(Cc2cccc3ccccc23)nc1C#N	none
CN(C)c1ccc(C(I)C(I)c2ccnc3ccccc23)cc1 (stereo not drawn)	none (no result: HCV inhibitor)
N#Cc1ccc(NC(=O)Nc2ccc(Cl)cc2)cc1	HCV inhibitor inconclusive, VACV Venus inh 11.2µM, Vaccinia mCherry inconclusive
O=C(NC1(C(F)(F)F)C(=O)Nc2c1c(=O)[nH]c(=O)n2CCc1ccccc1)c1ccc(Cl)cc1 (stereo not drawn)	none (no result: HCV inhibitor)
CC(C)(C)c1ccc(C(=O)Nc2ccccc2C(=O)OCc2cc(=O)n3ccsc3n2)cc1	none (no result: HCV inhibitor)
O=C(CSc1nc2c(c(=O)[nH]1)CCCC2)Nc1cccc(O)c1	none (no result: HCV inhibitor)
Cc1sc(NC(=O)Cc2ccc3c(c2)OCO3)nc1-c1ccc2c(c1)CCN2C(=O)c1ccccc1F	HCV inhibitor inconclusive
COc1ccc2cc3c(N)nn(C(=O)C4CCC(C(C)(C)C)CC4)c3nc2c1 (stereo not drawn)	VACV Venus inh 14µM, Vaccinia mCherry inconclusive
Cc1cc2n(n1)CCCN2C(=O)Nc1ccccc1F	none (no result: HCV inhibitor)
CCOc1ccc(/C=N/NC(=O)c2[nH]ncc2Br)c(O)c1	HCV inhibitor 22µM, VACV Venus inh inconclusive, Vaccinia mCherry 1.3µM
COc1ccc(-c2cc(-c3ccccc3)c(C#N)c(S(C)=O)n2)cc1 (stereo not drawn)	HCV inhibitor 22.4µM (no result: VACV Venus inh, Vaccinia mCherry)
Cc1cccc(S(=O)(=O)NC(=O)C2(C)CCN2C(=O)Cc2cc(F)ccc2F)c1 (stereo not drawn)	none (no result: HCV inhibitor)
COCCCNCCCOc1ccc(C(C)(C)c2ccccc2)cc1	HCV inhibitor inconclusive
O=C(Nc1ccc(Cc2ccncc2)cc1)C1CC1	none
Cc1nc2ccn(Cc3ccco3)c(=O)c2cc1C(=O)N1CCN(c2ccccc2F)CC1	none (no result: HCV inhibitor)
COc1cc(=O)n2c(c1C(=O)N1CCc3ccccc3C1)CCN(Cc1ccc(CO)o1)CC2	none (no result: HCV inhibitor)
O=C(CSc1nnc(COc2ccccc2)o1)Nc1ccc(F)cc1	VACV Venus inh inconclusive, Vaccinia mCherry inconclusive
CCN(CC)c1cc(C)c2cc(NC(=O)/C=C/c3ccccc3Cl)ccc2n1	none (no result: HCV inhibitor)
